Records with an inconclusive call do not appear. Some compounds were tested as several samples or in several runs, with calls that do not always agree. Calls of active or inactive are those of the source. Rule for the calls, unless noted: active = hit-call score of the fitted dose curve at least 0.9, where 1 is the maximum; inconclusive = response in the unintended direction; inactive = score below 0.9.
Legend:
[1] = target: human Peroxisome Proliferator-activated Receptor delta (PPARd), PPARD (gene 5467) (UniProt Q03181); assay: ATG_PPARd_TRANS: Attagene TRANS-FACTORIAL HepG2 Assay for human Peroxisome Proliferator-activated Receptor delta (PPARd) (AID 2283002)
Outline: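 Read-out is induced reporter mRNA, quantified by RT-PCR with fluorescent labelling and capillary electrophoresis after 24 h dosing. Cells are HepG2 transiently carrying multiple GAL4-UAS reporter units driven by exogenous NR-GAL4 chimeras; DMSO serves as baseline.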

[2] = read-out: Intercellular Adhesion Molecule 1 (ICAM1), ICAM1 (gene 3383); assay: BSK_3C_ICAM1: BioMAP Diversity Plus: 3C Assay for Intercellular Adhesion Molecule 1 (ICAM1) Biomarker Activity (AID 2283003; active = hit-call score of the fitted dose curve at least 0.9, where 1 is the maximum; inactive = score below 0.9); conditions: primary human endothelial cells (HUVEC); actives raise or lower the signal
Outline: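 Primary human umbilical vein endothelial cells in the BioMAP 3C system were exposed to chemicals for 24 h, then ICAM-1 was quantified by ELISA. Activity was fitted bidirectionally against the DMSO negative control baseline.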

[3] = target: human Retinoic Acid Receptor beta (RARb), RARB (gene 5915) (UniProt P10826); assay: ATG_RARb_TRANS: Attagene TRANS-FACTORIAL HepG2 Assay for human Retinoic Acid Receptor beta (AID 2283004)
Outline: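 HepG2, transient MRTU transfection, NR–Gal4 chimera, 24 h treatment; RT-PCR plus CE fluorescence detection of reporter mRNA; gain of signal vs DMSO.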

[4] = target: Nuclear receptor subfamily 1 group I member 2 (Homo sapiens) (UniProt O75469); assay: ATG_PXR_TRANS: Attagene TRANS-FACTORIAL HepG2 Assay for human Pregnane X Receptor (PXR) (AID 2283008)
Outline: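 Measures mRNA induction of a GAL4-UAS-driven reporter in human HepG2 cells transiently expressing PXR fused to Gal4, following 24 h treatment. DMSO served as negative control and baseline.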

[5] = target: human RAR-related Orphan Receptor gamma (RORg), RORC (gene 6097) (UniProt P51449); assay: ATG_RORg_TRANS: Attagene TRANS-FACTORIAL HepG2 Assay for human RAR-related Orphan Receptor gamma (RORg) (AID 2283011)
Outline: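 Activity is scored as increase in GAL4-UAS reporter mRNA over DMSO, detected by fluorescent RT-PCR and capillary electrophoresis in HepG2 cells transiently expressing a RORg-Gal4 chimera, 24 h after dosing.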

[6] = read-out: E-selectin (Homo sapiens) (UniProt P16581); assay: BSK_3C_Eselectin: BioMAP Diversity Plus: 3C Assay for Eselectin Biomarker Activity (AID 2283015; active = hit-call score of the fitted dose curve at least 0.9, where 1 is the maximum; inactive = score below 0.9); conditions: primary human endothelial cells (HUVEC); actives raise or lower the signal
Outline: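 Human vascular endothelium from umbilical vein is exposed to test chemicals for 24 h. E-selectin levels are read by ELISA and compared with DMSO controls.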

[7] = read-out: Interleukin-1 alpha (IL1a), IL1A (gene 3552); assay: BSK_BE3C_IL1a: BioMAP Diversity Plus: BE3C Assay for Interleukin-1 alpha (IL1a) Biomarker Activity (AID 2283016; active = hit-call score of the fitted dose curve at least 0.9, where 1 is the maximum; inactive = score below 0.9); conditions: primary human bronchial epithelial cells; actives raise or lower the signal
Outline: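 Human primary bronchial epithelial cells (BE3C system) were dosed with compound and IL-1a measured by ELISA 24 h later. Activity was fitted bidirectionally against DMSO baseline; cytotoxicity was tracked in parallel cultures by SRB total-protein staining.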

[8] = read-out: Monocyte Chemoattractant Protein-1 (MCP1), CCL2 (gene 6347); assay: BSK_3C_MCP1: BioMAP Diversity Plus: 3C Assay for Monocyte Chemoattractant Protein-1 (MCP1) Biomarker Activity (AID 2283017; active = hit-call score of the fitted dose curve at least 0.9, where 1 is the maximum; inactive = score below 0.9); conditions: primary human endothelial cells (HUVEC); actives raise or lower the signal
Outline: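 Endothelial cells from human umbilical vein are dosed with chemical, cultured 24 h, then assayed for MCP-1 by ELISA; both increases and decreases are modelled against DMSO controls.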

[9] = read-out: Human Leukocyte Antigen - DR isotype (HLADR), HLA-DRA (gene 3122); assay: BSK_3C_HLADR: BioMAP Diversity Plus: 3C Assay for Human Leukocyte Antigen - DR isotype (HLADR) Biomarker Activity (AID 2283019; active = hit-call score of the fitted dose curve at least 0.9, where 1 is the maximum; inactive = score below 0.9); conditions: primary human endothelial cells (HUVEC); actives raise or lower the signal
Outline: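 Endothelial cells from human umbilical vein are treated with test chemical; after 24 h, HLA-DR levels are measured by ELISA. Data are fitted in both directions using DMSO as the baseline.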

[10] = read-out: Interleukin-8 (IL8), CXCL8 (gene 3576); assay: BSK_3C_IL8: BioMAP Diversity Plus: 3C Assay for Interleukin-8 (IL8) Biomarker Activity (AID 2283020; active = hit-call score of the fitted dose curve at least 0.9, where 1 is the maximum; inactive = score below 0.9); conditions: primary human endothelial cells (HUVEC); actives raise or lower the signal
Outline: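 Primary human umbilical vein endothelial cells (3C system) were exposed to test chemical for 24 h, then IL-8 was quantified by ELISA. Responses were fitted bidirectionally against DMSO vehicle as baseline.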

[11] = read-out: Monokine induced gamma interferon (MIG), CXCL9 (gene 4283); assay: BSK_3C_MIG: BioMAP Diversity Plus: 3C Assay for Monokine induced gamma interferon (MIG) Biomarker Activity (AID 2283021; active = hit-call score of the fitted dose curve at least 0.9, where 1 is the maximum; inactive = score below 0.9); conditions: primary human endothelial cells (HUVEC); actives raise or lower the signal
Outline: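 Primary human umbilical vein endothelial cells in the 3C system were exposed to chemical for 24 h, after which MIG was quantified by ELISA. Activity was fitted bidirectionally against DMSO as negative control and baseline.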

[12] = target: human Vitamin D Receptor (VDR), VDR (gene 7421) (UniProt P11473); assay: ATG_VDR_TRANS: Attagene TRANS-FACTORIAL HepG2 Assay for human Vitamin D Receptor (VDR) (AID 2283022)
Outline: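 Fluorescence of labelled reporter cDNA fragments, resolved by capillary electrophoresis, gives mRNA induction after 24 h treatment of HepG2 cells carrying transfected Gal4-fusion reporter units. Activity is fitted in the positive direction with DMSO as baseline.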

[13] = BSK_3C_Proliferation: Cell Proliferation Assessment in the BioMAP Diversity Plus: 3C Assay (AID 2283006; active = hit-call score of the fitted dose curve at least 0.9, where 1 is the maximum; inactive = score below 0.9;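 for AC50: potency may reflect either rise or fall in cell number versus DMSO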); conditions: primary human endothelial cells (HUVEC)
Outline: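 Human umbilical vein endothelial cells were grown sub-confluent and exposed to chemical for 48 h, then fixed with 10% TCA and stained with 0.1% sulforhodamine B; absorbance at 560 nm gave relative cell number, fitted bidirectionally against DMSO baseline.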

[14] = target: Peroxisome proliferator-activated receptor gamma (Homo sapiens) (UniProt P37231); assay: ATG_PPARg_TRANS: Attagene TRANS-FACTORIAL HepG2 Assay for human Peroxisome Proliferator-activated Receptor-gamma (PPARg) (AID 2283007)
Outline: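 Read-out: reporter mRNA induction, detected by fluorescence after RT-PCR and capillary electrophoresis. Transiently transfected human HepG2 liver cells carrying a chimeric NR-Gal4 construct were dosed for 24 h; activity was fitted upward relative to DMSO.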

[15] = target: Retinoic acid receptor RXR-alpha (Homo sapiens) (UniProt P19793); assay: ATG_RXRa_TRANS: Attagene TRANS-FACTORIAL HepG2 Assay for human Retinoid X Receptor alpha (RXRa) (AID 2283012)
Outline: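 HepG2 cells transiently transfected with multiplexed GAL4-UAS reporter units and chimeric NR-GAL4 fusions, dosed 24 h. Reporter mRNA measured by RT-PCR, FAM labelling, HpaI digestion and capillary electrophoresis; gain-of-signal fitted relative to DMSO baseline.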

[16] = target: human Retinoid X Receptor beta (RXRb), RXRB (gene 6257) (UniProt P28702); assay: ATG_RXRb_TRANS: Attagene TRANS-FACTORIAL HepG2 Assay for human Retinoid X Receptor beta (RXRb) (AID 2283013)
Outline: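 HepG2 cells transiently transfected with multiplexed reporter units driven by GAL4-UAS and exogenous chimeric NR-Gal4 proteins; treated 24 h. Reporter mRNA measured by RT-PCR, 6-FAM labelling and capillary electrophoresis; gain-of-signal fitted versus DMSO baseline.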

[17] = read-out: Monocyte Chemoattractant Protein-1 (MCP1), CCL2 (gene 6347); assay: BSK_4H_MCP1: BioMAP Diversity Plus: 4H Assay for Monocyte Chemoattractant Protein-1 (MCP1) Biomarker Activity (AID 2283018; active = hit-call score of the fitted dose curve at least 0.9, where 1 is the maximum; inactive = score below 0.9); conditions: primary human endothelial cells (HUVEC); actives raise or lower the signal
Outline: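 Human umbilical vein endothelial cells (4H system) dosed with chemical; MCP-1 measured by ELISA 24 h after dosing. Bidirectional curve fitting against DMSO negative control as baseline; parallel SRB total-protein staining tracks overt cytotoxicity.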

[18] = BSK_3C_SRB: Viability Assessment in the BioMAP Diversity Plus: 3C Assay (AID 2283023; active = hit-call score of the fitted dose curve at least 0.9, where 1 is the maximum; inactive = score below 0.9;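 note: fitted both ways against DMSO so a hit may be signal rise or drop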); conditions: primary human endothelial cells (HUVEC)
Outline: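 Cells were dosed with chemical, cultured 24 h, fixed with 10% TCA, stained with 0.1% SRB and read at 560 nm. Human umbilical vein endothelium was used; DMSO served as negative control and baseline.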

[19] = target: human RAR-related Orphan Receptor beta (RORb), RORB (gene 6096) (UniProt Q92753); assay: ATG_RORb_TRANS: Attagene TRANS-FACTORIAL HepG2 Assay for human RAR-related Orphan Receptor beta (RORb) (AID 2283010)
Outline: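 HepG2 cells were transiently transfected with multiplexed GAL4-UAS reporter units expressing chimeric nuclear receptor–GAL4 proteins, then dosed for 24 h. Reporter mRNA was quantified by RT-PCR with fluorescent labelling and capillary electrophoresis; gain of signal was fitted relative to DMSO.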

[20] = target: human Thyroid Receptor alpha (THRa1), THRA (gene 7067) (UniProt P10827); assay: ATG_THRa1_TRANS: Attagene TRANS-FACTORIAL HepG2 Assay for human Thyroid Receptor alpha (THRa1) (AID 2283014)
Outline: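 First, HepG2 cells receive multiple GAL4-UAS reporter units and the chimeric receptor. They are then dosed for 24 h, after which RNA is reverse-transcribed, amplified, labelled, HpaI-cut and sized by capillary electrophoresis; gain relative to DMSO is scored.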

Measured: AC50

Chain of human Vitamin D Receptor (VDR), VDR (gene 7421) (P11473 whole entry, looked up, the tested form may be a part): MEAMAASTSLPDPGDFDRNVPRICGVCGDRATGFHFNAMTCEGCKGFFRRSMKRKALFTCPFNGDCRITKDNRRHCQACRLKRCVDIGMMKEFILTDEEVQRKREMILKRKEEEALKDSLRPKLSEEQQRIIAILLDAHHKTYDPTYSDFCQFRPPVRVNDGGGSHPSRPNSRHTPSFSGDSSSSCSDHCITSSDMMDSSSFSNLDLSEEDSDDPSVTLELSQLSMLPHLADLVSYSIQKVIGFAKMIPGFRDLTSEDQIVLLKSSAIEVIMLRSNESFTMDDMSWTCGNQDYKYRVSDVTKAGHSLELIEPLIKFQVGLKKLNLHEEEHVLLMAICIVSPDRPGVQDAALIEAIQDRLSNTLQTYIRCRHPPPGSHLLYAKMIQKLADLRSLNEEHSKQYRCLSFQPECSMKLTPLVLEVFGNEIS
Chain of human RAR-related Orphan Receptor gamma (RORg), RORC (gene 6097) (P51449 whole entry, looked up, the tested form may be a part): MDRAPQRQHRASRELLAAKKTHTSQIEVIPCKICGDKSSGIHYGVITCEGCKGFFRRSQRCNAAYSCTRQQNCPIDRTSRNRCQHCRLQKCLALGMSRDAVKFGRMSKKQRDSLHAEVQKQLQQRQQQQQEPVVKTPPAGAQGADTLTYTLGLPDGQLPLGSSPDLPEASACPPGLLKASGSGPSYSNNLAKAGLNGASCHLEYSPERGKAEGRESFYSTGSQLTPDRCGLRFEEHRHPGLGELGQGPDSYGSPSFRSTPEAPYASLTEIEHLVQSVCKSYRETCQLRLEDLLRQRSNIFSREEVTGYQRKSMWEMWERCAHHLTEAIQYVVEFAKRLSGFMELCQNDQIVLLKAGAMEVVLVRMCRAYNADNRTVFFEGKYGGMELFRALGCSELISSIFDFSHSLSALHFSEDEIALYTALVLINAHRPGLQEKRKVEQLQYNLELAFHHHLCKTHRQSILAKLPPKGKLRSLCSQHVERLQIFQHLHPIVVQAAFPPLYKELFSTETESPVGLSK
Chain of E-selectin (Homo sapiens) (P16581 whole entry, looked up): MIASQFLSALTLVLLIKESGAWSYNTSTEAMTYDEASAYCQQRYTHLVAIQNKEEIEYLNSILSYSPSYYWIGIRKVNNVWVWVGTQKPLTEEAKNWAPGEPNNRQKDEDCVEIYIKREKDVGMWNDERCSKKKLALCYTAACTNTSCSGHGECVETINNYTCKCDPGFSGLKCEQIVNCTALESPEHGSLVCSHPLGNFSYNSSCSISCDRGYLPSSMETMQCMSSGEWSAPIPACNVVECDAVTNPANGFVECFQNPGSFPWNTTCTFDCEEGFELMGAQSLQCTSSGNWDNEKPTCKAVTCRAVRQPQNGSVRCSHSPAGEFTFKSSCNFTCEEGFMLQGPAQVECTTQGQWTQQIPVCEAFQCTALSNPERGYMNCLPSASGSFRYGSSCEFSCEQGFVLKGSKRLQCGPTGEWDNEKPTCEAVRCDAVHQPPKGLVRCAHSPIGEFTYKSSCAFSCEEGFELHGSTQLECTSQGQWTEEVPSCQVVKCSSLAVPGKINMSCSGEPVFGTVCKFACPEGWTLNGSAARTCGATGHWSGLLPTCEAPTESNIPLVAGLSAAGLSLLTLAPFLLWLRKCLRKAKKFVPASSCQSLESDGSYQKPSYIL
Chain of human Thyroid Receptor alpha (THRa1), THRA (gene 7067) (P10827 whole entry, looked up, the tested form may be a part): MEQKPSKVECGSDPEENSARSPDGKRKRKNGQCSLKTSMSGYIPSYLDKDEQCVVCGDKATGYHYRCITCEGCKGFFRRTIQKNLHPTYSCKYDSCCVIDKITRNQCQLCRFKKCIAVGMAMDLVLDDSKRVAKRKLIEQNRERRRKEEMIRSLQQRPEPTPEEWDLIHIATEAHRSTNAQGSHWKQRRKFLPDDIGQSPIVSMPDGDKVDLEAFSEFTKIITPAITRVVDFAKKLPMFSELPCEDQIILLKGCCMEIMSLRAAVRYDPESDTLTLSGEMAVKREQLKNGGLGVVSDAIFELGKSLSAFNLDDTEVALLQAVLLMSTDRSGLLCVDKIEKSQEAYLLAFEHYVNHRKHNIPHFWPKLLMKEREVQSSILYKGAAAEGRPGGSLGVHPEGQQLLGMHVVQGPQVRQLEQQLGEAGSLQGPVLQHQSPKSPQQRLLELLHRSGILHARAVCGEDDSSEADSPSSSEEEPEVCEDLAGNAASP
Chain of Peroxisome proliferator-activated receptor gamma (Homo sapiens) (P37231 whole entry, looked up, the tested form may be a part): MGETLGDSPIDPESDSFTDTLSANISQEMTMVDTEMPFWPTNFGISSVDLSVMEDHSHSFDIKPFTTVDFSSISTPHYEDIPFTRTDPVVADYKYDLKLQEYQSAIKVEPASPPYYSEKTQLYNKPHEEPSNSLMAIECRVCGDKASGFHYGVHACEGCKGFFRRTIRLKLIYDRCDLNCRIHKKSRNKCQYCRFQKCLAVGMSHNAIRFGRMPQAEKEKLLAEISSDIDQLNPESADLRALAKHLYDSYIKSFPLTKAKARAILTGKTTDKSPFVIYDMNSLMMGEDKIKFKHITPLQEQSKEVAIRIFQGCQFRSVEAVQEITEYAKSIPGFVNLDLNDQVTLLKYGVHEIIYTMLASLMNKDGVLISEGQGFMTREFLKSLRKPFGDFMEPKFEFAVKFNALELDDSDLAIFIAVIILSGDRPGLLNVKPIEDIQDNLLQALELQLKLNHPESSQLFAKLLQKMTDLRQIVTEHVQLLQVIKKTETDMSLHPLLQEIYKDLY
Chain of human Retinoic Acid Receptor beta (RARb), RARB (gene 5915) (P10826 whole entry, looked up, the tested form may be a part): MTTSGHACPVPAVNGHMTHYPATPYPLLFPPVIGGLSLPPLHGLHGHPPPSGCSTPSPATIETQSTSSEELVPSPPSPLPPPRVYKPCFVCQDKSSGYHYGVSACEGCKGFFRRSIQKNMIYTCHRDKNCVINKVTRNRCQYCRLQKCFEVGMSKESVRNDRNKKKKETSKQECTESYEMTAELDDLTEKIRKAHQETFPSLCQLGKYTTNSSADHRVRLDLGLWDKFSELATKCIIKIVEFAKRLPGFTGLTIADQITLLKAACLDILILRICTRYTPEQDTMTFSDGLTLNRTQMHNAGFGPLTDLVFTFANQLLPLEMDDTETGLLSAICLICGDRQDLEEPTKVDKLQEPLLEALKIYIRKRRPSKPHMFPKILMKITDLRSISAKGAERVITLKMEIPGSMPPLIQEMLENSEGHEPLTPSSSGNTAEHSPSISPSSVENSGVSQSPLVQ
Chain of human RAR-related Orphan Receptor beta (RORb), RORB (gene 6096) (Q92753 whole entry, looked up, the tested form may be a part): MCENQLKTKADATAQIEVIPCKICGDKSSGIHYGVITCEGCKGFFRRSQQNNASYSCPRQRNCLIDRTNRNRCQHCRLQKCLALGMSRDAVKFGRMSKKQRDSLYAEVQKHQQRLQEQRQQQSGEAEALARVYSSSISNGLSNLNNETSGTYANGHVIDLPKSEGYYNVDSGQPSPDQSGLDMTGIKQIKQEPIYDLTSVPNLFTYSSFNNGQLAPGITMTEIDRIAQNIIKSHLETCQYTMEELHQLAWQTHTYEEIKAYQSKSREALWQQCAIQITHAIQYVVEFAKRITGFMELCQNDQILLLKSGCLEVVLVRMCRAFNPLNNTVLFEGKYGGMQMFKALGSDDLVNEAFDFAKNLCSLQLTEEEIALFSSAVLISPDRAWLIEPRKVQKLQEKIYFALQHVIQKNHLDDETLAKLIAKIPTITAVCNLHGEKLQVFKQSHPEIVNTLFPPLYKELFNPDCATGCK
Chain of human Peroxisome Proliferator-activated Receptor delta (PPARd), PPARD (gene 5467) (Q03181 whole entry, looked up, the tested form may be a part): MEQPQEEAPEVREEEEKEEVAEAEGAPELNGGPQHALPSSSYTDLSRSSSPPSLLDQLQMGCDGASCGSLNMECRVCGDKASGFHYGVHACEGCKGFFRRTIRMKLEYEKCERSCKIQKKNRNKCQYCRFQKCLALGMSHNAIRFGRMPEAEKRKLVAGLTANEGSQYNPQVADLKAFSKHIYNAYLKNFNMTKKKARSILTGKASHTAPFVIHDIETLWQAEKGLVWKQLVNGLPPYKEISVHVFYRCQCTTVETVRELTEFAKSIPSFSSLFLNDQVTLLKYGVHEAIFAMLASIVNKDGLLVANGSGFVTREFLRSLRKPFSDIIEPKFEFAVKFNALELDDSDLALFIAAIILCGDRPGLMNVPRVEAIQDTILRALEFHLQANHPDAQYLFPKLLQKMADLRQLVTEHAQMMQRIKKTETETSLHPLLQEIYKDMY
Chain of Nuclear receptor subfamily 1 group I member 2 (Homo sapiens) (O75469 whole entry, looked up, the tested form may be a part): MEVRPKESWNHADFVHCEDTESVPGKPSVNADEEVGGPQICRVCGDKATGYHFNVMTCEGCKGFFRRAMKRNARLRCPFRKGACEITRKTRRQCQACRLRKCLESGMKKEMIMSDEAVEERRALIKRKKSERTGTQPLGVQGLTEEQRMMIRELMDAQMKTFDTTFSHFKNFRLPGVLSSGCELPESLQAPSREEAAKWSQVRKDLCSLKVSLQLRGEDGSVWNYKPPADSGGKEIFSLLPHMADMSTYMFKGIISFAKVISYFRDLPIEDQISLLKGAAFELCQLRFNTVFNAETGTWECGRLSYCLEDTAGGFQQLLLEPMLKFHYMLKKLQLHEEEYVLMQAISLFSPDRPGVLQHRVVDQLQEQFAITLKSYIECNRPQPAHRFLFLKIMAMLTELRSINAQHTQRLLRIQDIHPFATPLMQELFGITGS
Chain of human Retinoid X Receptor beta (RXRb), RXRB (gene 6257) (P28702 whole entry, looked up, the tested form may be a part): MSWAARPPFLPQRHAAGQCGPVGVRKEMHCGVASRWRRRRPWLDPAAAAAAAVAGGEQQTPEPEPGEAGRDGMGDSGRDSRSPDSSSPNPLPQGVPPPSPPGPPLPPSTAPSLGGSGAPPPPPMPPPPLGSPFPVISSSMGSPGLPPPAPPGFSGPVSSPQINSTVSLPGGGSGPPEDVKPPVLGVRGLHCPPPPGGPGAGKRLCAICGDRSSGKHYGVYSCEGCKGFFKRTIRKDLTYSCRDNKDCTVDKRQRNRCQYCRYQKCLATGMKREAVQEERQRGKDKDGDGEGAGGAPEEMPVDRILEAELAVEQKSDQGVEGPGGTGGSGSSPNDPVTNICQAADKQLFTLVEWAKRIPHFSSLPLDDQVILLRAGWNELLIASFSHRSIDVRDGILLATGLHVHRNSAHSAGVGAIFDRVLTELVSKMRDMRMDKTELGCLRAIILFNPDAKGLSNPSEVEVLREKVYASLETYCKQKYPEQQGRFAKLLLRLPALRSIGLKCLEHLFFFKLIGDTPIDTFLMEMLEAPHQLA

O=C(O)Cc1cc(I)c(Oc2ccc(O)c(I)c2)c(I)c1
inactive: [1] | [2] | [3] | [4] | [5] | [6] | [8] | [9] | [10] | [11] | [12]
active: [4] 19.4 µM | [7] 25.5 µM

CC[C@@H]1C[C@H](N(Cc2cc(C(F)(F)F)cc(C(F)(F)F)c2)C(C)=O)c2cc(C(F)(F)F)ccc2N1C(=O)OC(C)C
active: [4] 0.118 µM
not listed: [5] | [19] | [20]
inactive: all other assays above

CCCCCCCC[Si](OCC)(OCC)OCC
active: [16] 26.8 µM | [6] 17.5 µM | [8] 31.2 µM | [17] 29.5 µM | [9] 23.3 µM | [10] 30 µM
inactive: [1] | [2] | [3] | [14] | [19] | [16] | [20] | [7] | [11] | [12]

CC[C@H](NC(=O)c1cc(F)ccc1NS(=O)(=O)c1cccc2cccnc12)c1ccccc1
active: [14] 13.1 µM | [4] 0.0124 µM
not listed: [5] | [15] | [16] | [19] | [20]
inactive: all other assays above

Cc1cc2c(cc1C(F)(F)F)N(C(=O)Nc1ccc(Oc3cccnc3C)nc1)CC2
active: [13] 9.22 µM | [9] 18.4 µM | [10] 0.889 µM
not listed: [12] | [15] | [18] | [19]
inactive: all other assays above

Cc1cccc2ccccc12
not listed: [3] | [15]
inactive: all other assays above

O=C(Nc1ccc(Cl)cc1)Nc1ccc(Cl)c(Cl)c1
active: [13] 2.04 µM | [8] 3.28 µM | [17] 4.31 µM | [9] 1.68 µM | [10] 1.87 µM
not listed: [5] | [12] | [15] | [18] | [19]
inactive: all other assays above

— PubChem BioAssay (EPA / NIEHS)
